The source of these data is publication PMC11062922 (Nature Chemical Biology, 2023).

Molecules are shown by their SMILES. Read-outs that look alike come from different tables or passages of the source.

What all share (set-up): species or system human, MV4-11 + K-562 + COLO205 + SK-N-BE2 + OVCAR-8
One assay relates to AGK. The note with it: read-out: apparent Kd; compound concentrations:100 nM and 1000 nM (sheet 'Samples'); n = 1.
The next assay has as its system CDKL5. The note with it: read-out: apparent Kd; compound concentrations:100 nM and 1000 nM (sheet 'Samples'); n = 1.
The subject of another assay is CLK1. The conditions noted are these: read-out: apparent Kd; compound concentrations:100 nM and 1000 nM (sheet 'Samples'); n = 1.
The test system of another assay is CLK2. The conditions noted are these: read-out: apparent Kd; compound concentrations:100 nM and 1000 nM (sheet 'Samples'); n = 1.
In another assay the test system is CLK4. The note with it: read-out: apparent Kd; compound concentrations:100 nM and 1000 nM (sheet 'Samples'); n = 1.
Another assay deals with ADRBK1. The conditions noted are these: read-out: apparent Kd, n = 1.
The subject of a further assay is CSNK1G1. The conditions noted are these: read-out: apparent Kd; compound concentrations: 100 nM and 1000 nM (sheet 'Samples'), CATDS: 0.16245140586904; n = 1.
In another assay the test system is NQO2. The conditions noted are these: read-out: apparent Kd; compound concentrations: 100 nM and 1000 nM (sheet 'Samples'), CATDS: 0.164283529908442; n = 1.
The subject of another assay is PDXK. The note with it: read-out: apparent Kd; compound concentrations: 100 nM and 1000 nM (sheet 'Samples'), CATDS: 0.18883200846926201; n = 1.
For another assay, the system named is TP53RK. The note with it: read-out: apparent Kd; compound concentrations: 100 nM and 1000 nM (sheet 'Samples'), CATDS: 0.1506883600127; n = 1.
Another assay relates to VDAC3. The note with it: read-out: apparent Kd; compound concentrations: 100 nM and 1000 nM (sheet 'Samples'), CATDS: 0.190251033630114; n = 1.
For the next assay, the system named is MAPK14. The conditions noted are these: read-out: apparent Kd; compound concentrations:100 nM and 1000 nM (sheet 'Samples'); n = 1.
The subject of a further assay is PIK3C2A. The conditions noted are these: read-out: apparent Kd; compound concentrations:100 nM and 1000 nM (sheet 'Samples'); n = 1.
The test system of another assay is PRKCI. The conditions noted are these: read-out: apparent Kd; compound concentrations:100 nM and 1000 nM (sheet 'Samples'); n = 1.
In a further assay the test system is PYGL. The note with it: read-out: apparent Kd; compound concentrations:100 nM and 1000 nM (sheet 'Samples'); n = 1.
The subject of the next assay is RPS6KA3. The note with it: read-out: apparent Kd; compound concentrations:100 nM and 1000 nM (sheet 'Samples'); n = 1.
A further assay concerns STK16. The conditions noted are these: read-out: apparent Kd; compound concentrations:100 nM and 1000 nM (sheet 'Samples'); n = 1.
Another assay concerns AKT1. The note with it: read-out: apparent Kd; compound concentrations:100 nM and 1000 nM (sheet 'Samples'); n = 1.
The next assay relates to AKT3. The conditions noted are these: read-out: apparent Kd; compound concentrations:100 nM and 1000 nM (sheet 'Samples'); n = 1.
The next assay has as its system DDX3X;DDX3Y. The conditions noted are these: read-out: apparent Kd; compound concentrations:100 nM and 1000 nM (sheet 'Samples'); n = 1.
The next assay has as its system RIOK2. The conditions noted are these: read-out: apparent Kd, n = 1.
A further assay concerns MAP2K2. The conditions noted are these: read-out: apparent Kd, compound concentrations: 100 nM and 1000 nM (sheet 'Samples'), n = 1.
For the next assay, the system named is NNT. The note with it: read-out: apparent Kd; compound concentrations: 100 nM and 1000 nM (sheet 'Samples'), CATDS: 0.33555608244827101; n = 1.
A further assay concerns AKT2. The conditions noted are these: read-out: apparent Kd, compound concentrations: 100 nM and 1000 nM (sheet 'Samples'), n = 1.
The subject of another assay is PLK1. The note with it: read-out: apparent Kd; compound concentrations: 100 nM and 1000 nM (sheet 'Samples'), CATDS: 0.29940463058405897; n = 1.
Another assay has as its system STK26. The conditions noted are these: read-out: apparent Kd; compound concentrations: 100 nM and 1000 nM (sheet 'Samples'), CATDS: 0.193816418498372; n = 1.
In a further assay the test system is MAP2K3. The conditions noted are these: read-out: apparent Kd; compound concentrations: 100 nM and 1000 nM (sheet 'Samples'), CATDS: 0.58030400025916395; n = 1.
The subject of another assay is ATM. The note with it: read-out: apparent Kd; compound concentrations:100 nM and 1000 nM (sheet 'Samples'); n = 1.
The subject of a further assay is CDK16. The conditions noted are these: read-out: apparent Kd; compound concentrations:100 nM and 1000 nM (sheet 'Samples'); n = 1.
The next assay has as its system CDK17. The conditions noted are these: read-out: apparent Kd; compound concentrations:100 nM and 1000 nM (sheet 'Samples'); n = 1.
A further assay relates to CDK2. The note with it: read-out: apparent Kd; compound concentrations:100 nM and 1000 nM (sheet 'Samples'); n = 1.
A further assay has as its system PAK4. The note with it: read-out: apparent Kd; compound concentrations:100 nM and 1000 nM (sheet 'Samples'); n = 1.
The test system of a further assay is STK3. The note with it: read-out: apparent Kd; compound concentrations:100 nM and 1000 nM (sheet 'Samples'); n = 1.
The test system of another assay is STK4. The note with it: read-out: apparent Kd; compound concentrations:100 nM and 1000 nM (sheet 'Samples'); n = 1.
[1] abbreviates: compound concentrations:100 nM and 1000 nM (sheet 'Samples').

As for `COc1ccc2c(-c3ccnc(Nc4cccc(OC(F)(F)F)c4)n3)cnn2n1` [GW810372X], the potency estimated from few doses is 2270 nM in the assay on AGK; 1850 nM in the assay on CDKL5; 82.4 nM in the assay with CLK1; 20.2 nM in the assay with CLK2; 120 nM with CLK4.
For `CCn1cnc2c(N)ncnc21` [GW345098X], the potency estimated from few doses with ADRBK1 (compound concentrations: 100 nM and 1000 nM (sheet 'Samples'), CATDS: 0.15222698888400599) was 2400 nM; in the assay with CSNK1G1, 2080 nM; with NQO2, 2040 nM; with PDXK it was 1560 nM; in the assay with TP53RK, 2450 nM; in the assay on VDAC3 it was 1540 nM.
Consider `CCCC(=O)Nc1n[nH]c2ncccc12` [SB-601436], for which the potency estimated from few doses was 2140 nM in the assay with ADRBK1 (setting [1]); 1310 nM in the assay on MAPK14; 2470 nM in the assay with PIK3C2A; 2080 nM in the assay on PRKCI; 2170 nM with PYGL; 1890 nM in the assay on RPS6KA3. Further, the potency estimated from few doses in the assay on STK16 was 1480 nM.
Consider `COc1cccc(C2=C(Nc3cccc(O)c3)C(=O)NC2=O)c1` [SB-390771], for which the potency estimated from few doses in the assay with AKT1 was 2060 nM; in the assay with AKT3, 1930 nM; with DDX3X;DDX3Y, 2110 nM; in the assay with RIOK2 (setting [1]), 2460 nM.
Take `Cc1cc(N2Cc3ccccc3C2)nc(Nc2ccc(S(=O)(=O)N3CCOCC3)cc2)n1.Cl` [GSK1669917A]: the potency estimated from few doses in the assay with ADRBK1 (compound concentrations: 100 nM and 1000 nM (sheet 'Samples'), CATDS: 0.38079622737555602) was 1290 nM; in the assay on MAP2K2 (CATDS: 0.29465532437802699), 2170 nM; in the assay with NNT, 1640 nM.
Consider `C[C@@H](Oc1cc(-n2cnc3ccc(NC(=O)NC(C)(C)C)cc32)sc1C(N)=O)c1ccccc1Cl` [GSK346294A], for which the potency estimated from few doses with AKT2 (CATDS: 0.175578596413346) is 2320 nM; with MAP2K2 (CATDS: 0.187838411723944), 1980 nM; in the assay on PLK1, 851 nM; with RIOK2 (compound concentrations: 100 nM and 1000 nM (sheet 'Samples'), CATDS: 0.18243724402643599), 2120 nM; with STK26, 1850 nM.
As to `Nc1c(C(=O)c2ccc(C#CCN3CCOCC3)cc2)cnn1-c1ccc(F)cc1` [RO1153136-000], the values for the potency estimated from few doses with AKT2 (CATDS: 0.43921962783060797) and with MAP2K3 were 2590 nM and 1470 nM, respectively.
For `COc1cc(F)c(F)cc1C(=O)c1cnc(NC2CCN(S(C)(=O)=O)CC2)nc1N` [RO4595655-000], the potency estimated from few doses was 157 nM with ATM; 1510 nM with CDK16; 1840 nM in the assay with CDK17; 1210 nM in the assay with CDK2; 1430 nM in the assay with CLK4; 1340 nM with PAK4. Also, the results for the potency estimated from few doses in the assay on STK3 and in the assay on STK4 were 2300 nM and 1690 nM, respectively.
